PubChem BioAssay (Tox21)
Unmarked numbers belong to inactive results. Results filed as inconclusive are left out. Where a call stands in place of a potency, no number is given. The source made the active and inactive calls. Unless noted, calls come from the whole dose curve; as a rule, active = well fitted curve in the direction sought with a large enough effect in the repeat runs; inconclusive = weak or mixed curves; inactive = no such curve, though single readings can be large; an effect the other way counts as inactive or inconclusive.

Columns and labels:
[1] = qHTS assay to identify small molecule agonists of H2AX - cell viability counter screen (AID 1224847; calls by dose curve; note: nearly all actives have a fitted effect of over 30% in size; note: potency is the fitted concentration of half-maximal effect); conditions: CHO-K1 viability, CellTiter-Glo luminescence, 3 h; series mostly up to 154 µM
How it was run: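 Read-out: CellTiter-Glo luminescence, 30 min RT. Cells: wild-type CHO-K1, 1000/well, 10% FBS, plated overnight at 37C. Treatment: 15 concentrations, 3 hr, 37C, 0.76% DMSO.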

[2] = qHTS assay to identify small molecule antagonists of the estrogen related receptor (ERR) signaling pathway from Tox21 library (AID 1224848); conditions: ERR reporter cell line, luciferase antagonist mode, 18 h; series mostly up to 92.4 µM; note: nearly all actives have a fitted effect of over 50% in size; note: potency is the fitted concentration of half-maximal effect
How it was run: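 Screening used an ERR reporter line supplied by NTP, exposed for 18 h at 37 C to library compounds delivered in DMSO. Signal was luciferase luminescence developed with ONE-Glo at room temperature for 30 min.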

[3] = qHTS assay to identify small molecule agonists of the estrogen related receptor (ERR) signaling pathway from Tox21 library (AID 1224849; calls by dose curve; note: nearly all actives have a fitted effect of over 15% in size); conditions: ERR reporter cell line, ONE-Glo luciferase, 18 h; at 92.4 µM (top of the series) unless noted
How it was run: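 ERR cells, 6 h pre-incubation 37 C/5% CO2; cpd in DMSO pinned; 18 h 37 C; ONE-Glo added, 30 min RT; luminescence read. Agonist mode, qHTS.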

[4] = qHTS RealTime-Glo MT Cell Viability Assay in HEK293 cells - 32 hour (AID 1224868); conditions: RealTime-Glo luminescence; series mostly up to 76.8 µM; note: nearly all actives have a fitted effect of over 50% in size; note: potency is the fitted concentration of half-maximal effect
How it was run: (§1)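 HEK293 cells seeded with NanoLuc/prosubstrate reagent, rested 5 h at 37 C, then dosed and kept at 37 C up to 40 h. Nonlytic real-time luminescence from viable cells read at 0, 8, 16, 24, 32 and 40 h.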

[5] = A CellTox Green Cytotoxicity Assay to monitor cytotoxicity in HEK293 cells - 0 hour (AID 1224869); conditions: CellTox Green fluorescence; series mostly up to 76.8 µM; note: nearly all actives have a fitted effect of over 50% in size
How it was run: (§2)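 Nonlytic real-time cytotoxicity: HEK293 + CellTox Green reagent plated, 5 h preincubation, pintool compound addition (23 nL in DMSO), 37 C for 40 h, fluorescence measured at successive time points.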

[6] = A CellTox Green Cytotoxicity Assay to monitor cytotoxicity in HEK293 cells - 40 hour (AID 1224871); conditions: CellTox Green fluorescence; series mostly up to 76.8 µM; note: nearly all actives have a fitted effect of over 45% in size; note: potency is the fitted concentration of half-maximal effect
How it was run: as §2

[7] = qHTS RealTime-Glo MT Cell Viability Assay in HEK293 cells - 16 hour (AID 1224872); conditions: RealTime-Glo luminescence; series mostly up to 76.8 µM; note: nearly all actives have a fitted effect of over 50% in size; note: potency is the fitted concentration of half-maximal effect
How it was run: as §1

[8] = qHTS RealTime-Glo MT Cell Viability Assay in HEK293 cells - 40 hour (AID 1224874); conditions: RealTime-Glo luminescence; max response: active compounds read low; note: nearly all actives have a fitted effect of over 50% in size; note: potency is the fitted concentration of half-maximal effect
How it was run: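 Cells were seeded together with NanoLuc luciferase and a prosubstrate that viable cells reduce to a luciferase substrate. After a 5 h incubation at 37 C/5% CO2, compounds were added and luminescence was measured repeatedly during 40 h of treatment.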

[9] = A CellTox Green Cytotoxicity Assay to monitor cytotoxicity in HEK293 cells - 24 hour (AID 1224875); conditions: CellTox Green fluorescence; series mostly up to 76.8 µM; note: nearly all actives have a fitted effect of over 45% in size; note: potency is the fitted concentration of half-maximal effect
How it was run: as §2

[10] = A CellTox Green Cytotoxicity Assay to monitor cytotoxicity in HepG2 cells - 16 hour (AID 1224876); conditions: CellTox Green fluorescence; series mostly up to 76.8 µM; note: nearly all actives have a fitted effect of over 45% in size; note: potency is the fitted concentration of half-maximal effect
How it was run: (§3)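 Read-out is fluorescence of a cyanine dye excluded from live cells that stains DNA of dead HepG2 cells, with signal proportional to cytotoxicity. Plates were read at 0, 8, 16, 24, 32 and 40 h after compound addition.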

[11] = qHTS assay to identify small molecule agonists of the hypoxia (HIF-1) signaling pathway - cell viability counter screen (AID 1224844; calls by dose curve; note: nearly all actives have a fitted effect of over 50% in size; note: potency is the fitted concentration of half-maximal effect); conditions: HRE-bla ME-180 viability, CellTiter-Glo luminescence, 17 h; series mostly up to 76.8 µM
How it was run: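 ME-180 HRE-bla cells, 2,000/well, 0.5% dialyzed FBS; 5 hr settle, 17 hr compound at 37C/5% CO2; CCF4-AM reporter read first, then CellTiter-Glo luminescence after 30 min RT.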

[12] = qHTS assay to identify small molecule agonists of H2AX (AID 1224845; active = well fitted activation curve with a large enough effect in the signal ratio in the repeat runs, not every such curve was filed as active; the % refers to the signal ratio; note: potency is the fitted concentration of half-maximal effect); conditions: CHO-K1 phospho-H2AX Ser139 HTRF, 3 h; series mostly up to 154 µM
How it was run: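 Wild-type CHO-K1 cells plated overnight, then exposed 3 hr at 37C to compounds at 15 concentrations (0.76% DMSO). Lysed, then HTRF anti-pH2AX(S139)-cryptate/anti-H2AX-d2 detection after 24 hr at room temperature; emissions 665 and 620 nm.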

[13] = qHTS RealTime-Glo MT Cell Viability Assay in HepG2 cells - 24 hour (AID 1224867); conditions: RealTime-Glo luminescence; series mostly up to 76.8 µM; note: nearly all actives have a fitted effect of over 50% in size; note: potency is the fitted concentration of half-maximal effect
How it was run: (§4)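 HepG2 cells (600/well) were dispensed with RealTime-Glo reagents, incubated 5 h at 37 °C, then treated with compounds in DMSO for up to 40 h. Nonlytic NanoLuc luminescence reflecting viable cells was read at each stated time point.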

[14] = qHTS RealTime-Glo MT Cell Viability Assay in HepG2 cells - 8 hour (AID 1224873); conditions: RealTime-Glo luminescence; series mostly up to 76.8 µM; note: nearly all actives have a fitted effect of over 55% in size; note: potency is the fitted concentration of half-maximal effect
How it was run: (§5)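 HepG2 cells mixed with RealTime-Glo MT reagents (NanoLuc plus cell-permeant prosubstrate) were seeded at 600 cells/well, incubated 5 h at 37 C/5% CO2, then pinned with compounds in DMSO; nonlytic luminescence tracked viability during 40 h treatment.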

[15] = qHTS RealTime-Glo MT Cell Viability Assay in HepG2 cells - 32 hour (AID 1224877); conditions: RealTime-Glo luminescence; series mostly up to 76.8 µM; note: nearly all actives have a fitted effect of over 55% in size; note: potency is the fitted concentration of half-maximal effect
How it was run: as §4

[16] = qHTS assay to identify small molecule agonists of the hypoxia (HIF-1) signaling pathway (AID 1224846; active = well fitted activation curve with a large enough effect in the signal ratio in the repeat runs, not every such curve was filed as active; the % refers to the signal ratio); conditions: HRE-bla ME-180 cells, beta-lactamase ratio, 17 h; series mostly up to 76.8 µM
How it was run: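 Cell line: CellSensor HRE-bla ME-180; 2,000 cells/well; 0.5% dialyzed FBS; 5 h preincubation; DMSO compound pin transfer; 17 h, 37C, 5% CO2; CCF4-AM added; bla FRET signal scored for activation.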

[17] = A CellTox Green Cytotoxicity Assay to monitor cytotoxicity in HepG2 cells - 24 hour (AID 1224878); conditions: CellTox Green fluorescence; series mostly up to 76.8 µM; note: nearly all actives have a fitted effect of over 45% in size; note: potency is the fitted concentration of half-maximal effect
How it was run: as §3

[18] = A CellTox Green Cytotoxicity Assay to monitor cytotoxicity in HepG2 cells - 40 hour (AID 1224879); conditions: CellTox Green fluorescence; series mostly up to 76.8 µM; note: nearly all actives have a fitted effect of over 40% in size; note: potency is the fitted concentration of half-maximal effect
How it was run: as §3

[19] = qHTS RealTime-Glo MT Cell Viability Assay in HepG2 cells - 40 hour (AID 1224870); conditions: RealTime-Glo luminescence; series mostly up to 76.8 µM; note: nearly all actives have a fitted effect of over 50% in size; note: potency is the fitted concentration of half-maximal effect
How it was run: as §5

Compound | Potency [1] | Potency [2] | activity change, positive = activation [3] | Potency [4] | Potency [5] | Potency [6] | Potency [7] | Potency [8] | Potency [9] | Potency [10] | Potency [11] | Potency [12] | Potency [13] | Potency [14] | max response [8] | Potency [15] | outcome [16] | Potency [17] | Potency [18] | Potency [19]
c1cc(N(CC2CO2)CC2CO2)ccc1Cc1ccc(N(CC2CO2)CC2CO2)cc1 (configuration not stated) | inactive | 21.7 µM (active) | -66.1% | 34.7 µM (active) | inactive | 49 µM (active) | 43.6 µM (active) | 24.5 µM (active) | inactive | inactive |  |  |  |  |  |  |  |  |  | 
COc1ncnc(NS(=O)(=O)c2ccc(N)cc2)c1OC | inactive |  | 1.61% [at 42.5 µM] | inactive | inactive | inactive | inactive |  | inactive |  | inactive | inactive | inactive | inactive | -0.242% | inactive |  |  |  | 
CC(=O)Nc1cc(S(=O)(=O)O)cc2cc(S(=O)(=O)O)c(N=Nc3ccccc3)c(O)c12 | 50.5 µM (active) |  | -5.56% | inactive | inactive | inactive | inactive |  | inactive | inactive | inactive |  | inactive | inactive | -17.9% | inactive | inactive | inactive | inactive | 
CC(=O)OCCN(CCOC(C)=O)c1ccc(N=Nc2ccc([N+](=O)[O-])cc2C#N)cc1 | 50.5 µM (active) | 61.1 µM (active) | -46.9% |  | inactive | inactive |  |  | inactive | inactive | inactive |  | inactive |  |  | inactive | inactive | inactive | inactive | inactive
C[C@@H](O[C@H]1OCCN(Cc2n[nH]c(=O)[nH]2)[C@H]1c1ccc(F)cc1)c1cc(C(F)(F)F)cc(C(F)(F)F)c1 |  | 23.7 µM (active) | -53.3% [at 42.5 µM] | 16.9 µM (active) | inactive |  | 19 µM (active) | 16.9 µM (active) |  | 16.9 µM (active) | 21.3 µM (active) |  | 21.3 µM (active) |  |  |  |  | 15.1 µM (active) | 16.9 µM (active) | 21.3 µM (active)
O=Cc1c2ccccc2c(Cl)c2ccccc12 | inactive |  | -33.4% [at 42.5 µM] |  | inactive | inactive |  |  | inactive | inactive | inactive | inactive | inactive | inactive |  |  |  | inactive | inactive | inactive
CCC(=O)C1CC(C(C)C)CC=C1C (configuration not stated) | inactive | inactive | 5.57% | inactive | inactive | inactive | inactive |  | inactive |  |  | inactive | inactive | inactive | 9.7% | inactive |  | inactive | inactive | 
COC(=O)c1nc(Cl)c(Cl)nc1N |  | 29.8 µM (active) | -72.9% [at 42.5 µM] | 5.35 µM (active) | inactive | 13.4 µM (active) | 12 µM (active) | 4.77 µM (active) |  |  | 13.4 µM (active) |  |  |  |  | 10.7 µM (active) |  |  |  | 12 µM (active)
CCOc1cccc(-n2cc(C(=O)N3CCN(c4cc(C(=O)O)c5ccccc5c4)CC3)nc2-c2ccc(C)cc2)c1 |  |  | -37.7% | inactive | inactive | inactive |  |  | inactive | inactive |  |  | inactive | inactive | 7.68% | inactive | inactive | inactive | inactive | 
O=c1cc(-c2ccccc2)oc2ccc3ccccc3c12 | 25.3 µM (active) |  | -35% (active) | inactive | inactive |  | inactive |  | inactive | 24.5 µM (active) | 24.5 µM (active) |  | inactive | inactive | -4.42% | inactive | inactive | 24.5 µM (active) | 17.4 µM (active) | inactive
CCCCCCCCCCCCCCN(CCO)CCO | 89.8 µM (active) |  | -78.9% | 21.9 µM (active) | inactive | 38.9 µM (active) |  | 19.5 µM (active) | 43.6 µM (active) | 49 µM (active) | 49 µM (active) | inactive | 21.9 µM (active) | 54.9 µM (active) |  | 19.5 µM (active) |  | 24.5 µM (active) | 13.8 µM (active) | 17.4 µM (active)
Nc1ccc(N=Nc2ccccc2)c(N)c1 | 98.6 µM (active) |  |  | 42.7 µM (active) | inactive | inactive | 42.7 µM (active) | 38.1 µM (active) | inactive | inactive | inactive |  |  |  |  | inactive | inactive | inactive | inactive | inactive
CN1CCCN=C1COC(=O)C(O)(c1ccccc1)C1CCCCC1 (configuration not stated) | inactive |  | 6.85% [at 42.5 µM] | inactive | inactive |  |  |  | inactive | inactive | inactive | inactive | inactive | inactive |  |  |  | inactive | inactive | 
CCCCCCCC/C=C\CCCCCCCCCCCC(=O)O | inactive |  |  |  | inactive | inactive | inactive |  | inactive | inactive |  | inactive | inactive | inactive |  | inactive | inactive | inactive | inactive | inactive
Brc1cc2ccccc2c2ccccc12 |  |  | -24% |  | inactive |  |  |  | inactive | inactive | 44 µM (active) |  | inactive | inactive |  | inactive |  | inactive | 39.2 µM (active) | inactive
CC(=O)N/N=C/c1ccc([N+](=O)[O-])o1 |  | inactive | -10.2% [at 42.5 µM] | inactive | inactive | inactive |  |  | inactive | inactive |  |  | inactive | inactive | 8% | inactive | inactive | inactive |  | inactive
CCOC(=O)c1ccc(I)cc1 | inactive |  | -4.74% |  | inactive | 35 µM (active) |  |  | 35 µM (active) | inactive |  |  | inactive | inactive | -24.8% | inactive | inactive | inactive | inactive | inactive
O=C1c2ccccc2C(=O)C1(O)O |  |  | -26.5% | inactive | inactive | inactive | inactive |  | inactive | inactive |  | 50.8 µM (active) | inactive | inactive | -22.4% | inactive | inactive | inactive |  | inactive
